Test results from PubChem BioAssay (NCATS).
Values joined by “and” are separate entries in the source; they are usually repeats but may differ in a detail not shown here. Equal entries are not always repeated. Inconclusive results are not listed. Entries that show only a call come without a potency. Active and inactive are the calls of the source. Unless noted, calls come from the whole dose curve; as a rule, active = well fitted curve in the direction sought with a large enough effect; inconclusive = small, poorly fitted or top-dose-only effect, or another doubt; inactive = no such curve, though single readings can be large; an effect the other way counts as inactive or inconclusive.

Tests used:
[1] = Cell Viability - BJ (AID 421; calls by dose curve;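 note: potency is the fitted concentration of half-maximal effect; cells exposed to compound for 40 hours at 37 °C before readout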); settings: BJ fibroblast viability, qHTS
In short: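 Cytotoxicity in human BJ foreskin fibroblasts is scored as loss of cellular ATP after a 40-hour exposure, measured by luciferase luminescence. Controls are DMSO and 100 uM tamoxifen.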

[2] = Cell Viability - HepG2 (AID 433; calls by dose curve;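 note: potency is the fitted concentration of half-maximal effect; cells exposed to compound for 40 hours; potency for ATP loss meaning cytotoxicity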); settings: qHTS
In short: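 In this qHTS format, a 40 h, 37 °C compound incubation of HepG2 cells in complete medium precedes a 20 min CellTiter-Glo step at room temperature. Tamoxifen and doxorubicin serve as positive controls; Hill-equation fits yield AC50.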

[3] = Cell Viability - Mesenchymal (AID 546); settings: mesenchymal cells viability, qHTS; activity change, negative = cytotoxicity: at 91.7 µM (top of the series);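 note: cells exposed to compound for 40 hours before reading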
In short: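 Human renal mesenchymal cells (glomerulus-derived), 1000 cells/well, 5 hr 37 °C pre-incubation; compound 40 hr, 37 °C; CellTiter-Glo, 20 min RT; luminescence; AC50 via Hill equation.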

[4] = Cell Viability - LYMP1-003 - Assay at 40 hr (AID 964); settings: LYMP1-003 lymphoblastoid viability; series mostly up to 92.2 µM; note: nearly all actives have a fitted effect of over 60% in size
In short: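 Viability is taken as cellular ATP, read by CellTiter-Glo luminescence after 40 h of compound exposure at 37 C. Cells: human lymphoblastoid line LYMP1-003 at 2500/well; AC50 values derived by Hill-equation fitting of concentration-response data.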

[5] = Cell Viability - LYMP2-004 (AID 966); settings: LYMP2-004 lymphoblastoid cell viability, qHTS; series mostly up to 92.2 µM; note: nearly all actives have a fitted effect of over 65% in size
In short: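 AC50 values come from Hill modelling of concentration-dependent loss of intracellular ATP, measured by CellTiter-Glo luminescence. Human LYMP2-004 lymphoblastoid cells (2500/well) were exposed to compound for 24 h at 37 C.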

[6] = Cell Viability - LYMP2-021 (AID 974); settings: LYMP2-021 lymphoblastoid cells viability; series mostly up to 92.2 µM; note: nearly all actives have a fitted effect of over 55% in size
In short: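 AC50 values come from Hill-equation fits to CellTiter-Glo luminescence (ATP content), read after 24 hour compound exposure at 37 C of 2500 LYMP2-021 lymphoblastoid cells/well; tetraoctylammonium bromide as positive control.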

[7] = Cell Viability - LYMP2-025 (AID 976); settings: LYMP2-025 lymphoblastoid cell viability; series mostly up to 92.2 µM
In short: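 Cytotoxicity read as loss of intracellular ATP (luciferase luminescence) after 24 h compound treatment at 37 C. Uses LYMP2-025 lymphoblastoid cells in 1536-well format; Hill-equation modelling gives AC50; tetraoctylammonium bromide as positive control.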

[8] = Cell Viability - LYMP2-002 (AID 977); settings: LYMP2-002 lymphoblastoid cell viability, qHTS; series mostly up to 92.2 µM
In short: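 Human lymphoblastoid cells, 2500/well, complete medium; 5 h 37 C settle; compound 24 h 37 C; CellTiter-Glo, 30 min RT; luminescence. Decrease in ATP = cytotoxicity; AC50 via Hill equation.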

[9] = Cell Viability - LYMP2-008 (AID 980); settings: LYMP2-008 lymphoblastoid cell viability, qHTS; series mostly up to 92.2 µM; note: nearly all actives have a fitted effect of over 60% in size
In short: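 Cytotoxicity determined from ATP-dependent luciferase luminescence (CellTiter-Glo) following 24 h compound exposure of human lymphoblastoid LYMP2-008 cells at 37 C. Concentration-response data fitted to the Hill equation to give AC50.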

[10] = Cell Viability - LYMP2-014 (AID 983); settings: LYMP2-014 lymphoblastoid cells, viability qHTS; series mostly up to 92.2 µM; note: nearly all actives have a fitted effect of over 50% in size
In short: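 Intracellular ATP loss, read by luciferase luminescence, measures acute cytotoxicity after 24 h compound exposure of lymphoblastoid LYMP2-014 cells (2500/well, 37 C). Concentration-response data fitted to the Hill equation for AC50.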

[11] = Cell Viability - LYMP2-016 (AID 984); settings: LYMP2-016 lymphoblastoid cell viability, qHTS; series mostly up to 92.2 µM; note: nearly all actives have a fitted effect of over 55% in size
In short: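 Concentration-dependent ATP depletion measured in LYMP2-016 lymphoblastoid cells, 24 h, 37 C; luciferase-based luminescent detection; Hill-equation AC50.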

[12] = Cell Viability - LYMP2-018 (AID 985); settings: LYMP2-018 lymphoblastoid cells, viability (qHTS); series mostly up to 92.2 µM; note: nearly all actives have a fitted effect of over 50% in size
In short: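 Viability read as CellTiter-Glo luminescence (cellular ATP) after 24 hr compound exposure at 37 C of 2500 LYMP2-018 lymphoblastoid cells/well, pre-plated 5 hr. Hill-equation modelling gave AC50.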

[13] = Cell Viability - LYMP2-020 (AID 986); settings: series mostly up to 92.2 µM; note: nearly all actives have a fitted effect of over 55% in size
In short: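 Cytotoxicity in qHTS format: luminescent ATP readout from CellTiter-Glo after 24 h compound exposure at 37 C in complete medium. LYMP2-020 lymphoblastoid cells were seeded at 2500/well; concentration-response data fitted to the Hill equation for AC50.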

[14] = Cell Viability - LYMP2-022 (AID 987); settings: LYMP2-022 lymphoblastoid cell viability; series mostly up to 92.2 µM; note: nearly all actives have a fitted effect of over 55% in size
In short: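 Cytotoxicity read as decreased cellular ATP (CellTiter-Glo luminescence, 30 min room temperature) after 24 hours compound exposure of 2500 lymphoblastoid LYMP2-022 cells/well at 37 C. Concentration-response data fitted with standard Hill equation for AC50.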

[15] = Cell Viability - LYMP2-026 (AID 989); settings: LYMP2-026 lymphoblastoid cell viability, qHTS; series mostly up to 92.2 µM; note: nearly all actives have a fitted effect of over 50% in size
In short: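 Cytotoxicity read as ATP-dependent luminescence (CellTiter-Glo, 30 min room temperature) after 24 h compound treatment at 37 C. LYMP2-026 lymphoblastoid line seeded at 2500 cells/well; AC50 derived by standard Hill equation.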

[16] = Cell Viability - LYMP1-002 - Assay at 40 hr (AID 994); settings: LYMP1-002 lymphoblastoid cell viability; series mostly up to 92.2 µM; note: nearly all actives have a fitted effect of over 60% in size
In short: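 Cytotoxicity was read as loss of cellular ATP (CellTiter-Glo luminescence) after 40 hr compound exposure at 37 C of 2500 LYMP1-002 lymphoblastoid cells per well. Concentration-response data were fitted with the standard Hill equation to give AC50.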

[17] = qHTS assay for small molecule antagonists of retinoid X receptor alpha signaling (AID 588546; active = well fitted inhibition curve with a large enough effect in the signal ratio, with a control signal flat, not every such curve was filed as active; the % refers to the signal ratio;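 note: cells stimulated with 9-cis-retinoic acid as agonist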); settings: HEK293T RXRa-UAS-bla, beta-lactamase ratio, antagonist mode; measured here: W530 green channel, cytotoxicity proxy
In short: (§1)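 Beta-lactamase reporter inhibition, read as CCF4 fluorescence ratio (ex 405, em 460/530 nm) after 2 h at RT. HEK293T UAS-bla cells, 2500/well, were stimulated with 9-cis-RA at 500 or 100 nM final alongside test compound for 18 h at 37 C.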

[18] = target: Retinoic acid receptor RXR-alpha (Homo sapiens) (UniProt P19793); test: as above; settings: HEK293T RXRa-UAS-bla, beta-lactamase ratio, antagonist mode
Sequence of Retinoic acid receptor RXR-alpha (Homo sapiens) (P19793 whole entry, looked up): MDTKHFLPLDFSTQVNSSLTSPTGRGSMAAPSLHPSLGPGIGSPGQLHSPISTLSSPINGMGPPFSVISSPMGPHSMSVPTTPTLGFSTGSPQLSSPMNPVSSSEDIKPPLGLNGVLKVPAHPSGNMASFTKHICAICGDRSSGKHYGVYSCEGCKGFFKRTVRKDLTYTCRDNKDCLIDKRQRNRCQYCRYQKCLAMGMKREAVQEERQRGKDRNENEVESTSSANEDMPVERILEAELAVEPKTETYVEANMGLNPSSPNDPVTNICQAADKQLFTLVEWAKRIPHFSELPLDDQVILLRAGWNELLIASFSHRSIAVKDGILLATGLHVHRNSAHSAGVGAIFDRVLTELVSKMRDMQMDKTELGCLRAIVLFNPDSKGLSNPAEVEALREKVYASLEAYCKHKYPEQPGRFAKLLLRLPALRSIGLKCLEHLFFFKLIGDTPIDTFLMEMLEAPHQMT
In short: as §1

[19] = qHTS assay for environmental chemicals that activate the Aryl hydrocarbon Receptor (AhR) signaling pathway (AID 651777); settings: 1A2-DRE human hepatoma cells, luciferase, 24 h; activation: stronger effect = higher value; note: nearly all actives have a fitted effect of over 15% in size
In short: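 Concentration–response screening used 1,200 1A2-DRE cells per well, 24 hr compound exposure (37 C, 5% CO2), and One-Glo luminescence as the AhR-driven CYP1A2 reporter signal.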

[20] = qHTS assay for cell viability of HEK293 cells (AID 743288); settings: ATP luminescence (CellTiter-Glo), 18 h; max response: stronger effect = lower value; note: nearly all actives have a fitted effect of over 50% in size
In short: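 HEK293, 18 h, 37 C, ATP luminescence. Cells at 2,000/well were allowed at least 5 h to settle before dosing; CellTiter-Glo developed 30 min at RT.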

Structure (SMILES) | Potency [1] | Potency [2] | Potency [3] | Potency [4] | Potency [5] | Potency [6] | Potency [7] | Potency [8] | Potency [9] | Potency [10] | Potency [11] | Potency [12] | Potency [13] | Potency [14] | Potency [15] | Potency [16] | max response [17] | max response [18] | activation [19] | max response [20]
Cc1cccnc1 | > 92 µM (inactive) | > 92 µM (inactive) | inactive | inactive | inactive | inactive | inactive | inactive | inactive | inactive | inactive | inactive | inactive | inactive | inactive | inactive | -1.12% | 7.72% (inactive) | 0.348% (inactive) | -8.35% (inactive)
CC(=O)OCc1ccc2c(c1)OCO2 | > 92 µM (inactive) | > 92 µM (inactive) | inactive |  | inactive | inactive | inactive | inactive | inactive | inactive | inactive | inactive | inactive | inactive | inactive | inactive | 8.84% | 24.9% (inactive) | 1.36% (inactive) | -6.03% (inactive)
CCC(Cl)CC(Cl)C(Cl)C(Cl)C(Cl)C(C)Cl (stereo not drawn) | > 92 µM (inactive) | > 92 µM (inactive) | inactive | inactive | inactive | inactive | inactive | inactive | inactive | inactive | inactive | inactive | inactive | inactive | inactive | inactive | 7.22% | -1.06% (inactive) | -0.274% (inactive) | 0.239% (inactive)
CN(C)c1ccc(Cc2ccc(N(C)C)cc2)cc1 | > 92 µM (inactive) | > 92 µM (inactive) | inactive | inactive | inactive | inactive | inactive | inactive | inactive | inactive | inactive | inactive | inactive | inactive | inactive | inactive | 3.74% and -6.02% | 1.04% (inactive) and -36.9% (inactive) | 8.36% (inactive) and 2.98% (inactive) | -15.2% (inactive) and -24.3% (inactive)
CC(=O)c1ccc(Cl)c(Cl)c1Cl | > 92 µM (inactive) | > 92 µM (inactive) | inactive | inactive | inactive | inactive | inactive | inactive | inactive | inactive | inactive | inactive | inactive | inactive | inactive | inactive | -2.76% | 5.75% (inactive) | -0.636% (inactive) | 4.03% (inactive)
CC(C)S | > 92 µM (inactive) | > 92 µM (inactive) | inactive | inactive | inactive | inactive | inactive | inactive | inactive | inactive | inactive | inactive | inactive | inactive | inactive | inactive | 0.793% | 1.63% (inactive) | -2.58% (inactive) | -8.12% (inactive)
Cc1ccc2ccc3cccc4ccc1c2c34 | > 92 µM (inactive) | > 92 µM (inactive) | inactive | inactive | inactive | inactive | inactive | inactive | inactive | inactive | inactive | inactive | inactive | inactive | inactive | inactive | -6.82% | -1.11% (inactive) | 5.12% (inactive) | -6.64% (inactive)
c1ccc2ncccc2c1 | > 92 µM (inactive) | > 92 µM (inactive) | inactive | inactive | inactive | inactive | inactive | inactive | inactive | inactive | inactive | inactive | inactive | inactive | inactive | inactive | -0.528% | 0.834% (inactive) | -0.0283% (inactive) | -7.69% (inactive)
CCCC(=O)OC(=O)CCC | > 92 µM (inactive) | > 92 µM (inactive) | inactive | inactive | inactive | inactive | inactive | inactive | inactive | inactive | inactive | inactive | inactive | inactive | inactive | inactive | -8.03% and -4.72% | 2.23% (inactive) and 15.8% (inactive) | 0.206% (inactive) and -0.322% (inactive) | -4.88% (inactive) and -8.13% (inactive)
Nc1cc([N+](=O)[O-])ccc1O | > 92 µM (inactive) | > 92 µM (inactive) | inactive | inactive | inactive | inactive | inactive | inactive | inactive | inactive | inactive | inactive | inactive | inactive | inactive | inactive | -1.99% and 10.2% | 2.5% (inactive) and -26.6% (inactive) | 12.6% (inactive) and 2.53% (inactive) | 11.2% (inactive) and -4.43% (inactive)
COc1ccc([N+](=O)[O-])cc1N | > 92 µM (inactive) | > 92 µM (inactive) | inactive | inactive |  | inactive | inactive | inactive | inactive | inactive | inactive | inactive | inactive | inactive | inactive | inactive | 0.433% and 4.58% | 4.59% (inactive) and -0.147% (inactive) | 1.04% (inactive) and 4.76% (inactive) | -2.82% (inactive) and -3.03% (inactive)
